Activity calls are given as the source filed them. How the source made its calls: active means hit-call score of the fitted dose curve at least 0.9, where 1 is the maximum; inactive means score below 0.9.
Key:
[1] = CEETOX_H295R_DOC: CeeTox H295R High-throughput Steroidogenesis Assay for DOC (AID 2283439); details: actives raise or lower the signal
How it was run: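 Secreted DOC was quantified from H295R media by HPLC-MS/MS after 48 h chemical exposure following 48 h forskolin (10 uM) prestimulation. Values were fitted in both directions relative to DMSO, the negative control and baseline.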

[2] = CEETOX_H295R_ESTRADIOL: CeeTox H295R High-throughput Steroidogenesis Assay for Estradiol (AID 2283440); details: actives raise or lower the signal;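 further: estradiol secreted into medium quantified by LC-MS/MS after dansyl derivatisation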
How it was run: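 H295R cells pre-stimulated 48 h with 10 uM forskolin, then exposed 48 h to chemical in 0.1% DMSO. Medium estradiol quantified by MTBE extraction, dansyl derivatisation and HPLC-MS/MS; bidirectional fit versus DMSO; MTT viability required >/=70%.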

[3] = CEETOX_H295R_ESTRONE: CeeTox H295R High-throughput Steroidogenesis Assay for Estrone (AID 2283441); details: actives raise or lower the signal;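 further: estrone secreted into medium measured by LC-MS/MS after dansyl derivatization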
How it was run: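 H295R cells; 48 h forskolin (10 uM) prestimulation; 48 h compound exposure, 0.1% DMSO final. Medium estrone: MTBE extraction, dansyl derivatization, HPLC-MS/MS. Bidirectional fit vs DMSO.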

[4] = CEETOX_H295R_PROG: CeeTox H295R High-throughput Steroidogenesis Assay for Progesterone (PROG) (AID 2283442); details: actives raise or lower the signal;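 on AC50: human H295R adrenal cells primed with 10 µM forskolin before dosing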
How it was run: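 H295R adrenal cells prestimulated 48 h with 10 uM forskolin, then exposed 48 h to test chemical in 0.1% DMSO. Progesterone in medium quantified by HPLC-MS/MS after MTBE extraction; viability checked by MTT in same wells.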

[5] = read-out: Tumor necrosis factor receptor superfamily member 6 (Homo sapiens) (UniProt P25445); test: LTEA_HepaRG_FAS: Life Technologies and Expression Analysis (LTEA) Assay for Fas cell surface death receptor (FAS) using HepaRG (AID 2283447); details: mRNA level, 48 h; actives raise or lower the signal
How it was run: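 Differentiated HepaRG cells in serum-free induction medium were exposed 48 h to 8 half-log concentrations up to 100 uM in 0.5% DMSO, in duplicate. FAS mRNA was measured by qRT-PCR normalised to ACTB, GAPDH and POLR2A; bidirectional fit versus DMSO.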

[6] = read-out: Fatty acid synthase (Homo sapiens) (UniProt P49327); test: LTEA_HepaRG_FASN: Life Technologies and Expression Analysis (LTEA) Assay for Fatty Acid Synthase (FASN) using HepaRG (AID 2283448); details: mRNA level, 48 h; actives raise or lower the signal
How it was run: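 Transcript-level assay: HepaRG liver cells are treated for 48 h across an eight-point range topping at 100 uM, and FASN mRNA, normalized to three housekeeping genes, is compared with DMSO controls in both directions.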

[7] = read-out: Cyclin D2 (CCND2), CCND2 (gene 894); test: LTEA_HepaRG_CCND2: Life Technologies and Expression Analysis (LTEA) Assay for Cyclin D2 (CCND2) using HepaRG (AID 2283449); details: mRNA level, 48 h; actives raise or lower the signal;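 further: CCND2 transcript measured by TaqMan qRT-PCR and normalised to three housekeeping genes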
How it was run: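 Chemicals in 0.5% DMSO, eight half-log concentrations from 100 uM top, were applied in duplicate for 48 h to human HepaRG cells in serum-free induction medium. CCND2 mRNA by TaqMan qRT-PCR, normalised to ACTB/GAPDH/POLR2A; bidirectional fit versus DMSO.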

[8] = read-out: Cyclin Dependent Kinase Inhibitor 1A (CDKN1A), CDKN1A (gene 1026); test: LTEA_HepaRG_CDKN1A: Life Technologies and Expression Analysis (LTEA) Assay for Cyclin Dependent Kinase Inhibitor 1A (CDKN1A) using HepaRG (AID 2283450); details: mRNA level, 48 h; actives raise or lower the signal
How it was run: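 Differentiated HepaRG cells in serum-free induction medium, exposed 48 h in duplicate to eight half-log concentrations up to 100 uM in 0.5% DMSO. mRNA measured by TaqMan qRT-PCR, normalized to ACTB, GAPDH, POLR2A; bidirectional fit versus DMSO.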

[9] = read-out: Cyclin D1 (CCND1), CCND1 (gene 595); test: LTEA_HepaRG_CCND1: Life Technologies and Expression Analysis (LTEA) Assay for Cyclin D1 (CCND1) using HepaRG (AID 2283451); details: mRNA level, 48 h; actives raise or lower the signal
How it was run: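 Differentiated HepaRG cells exposed 48 h in serum-free induction medium to eight half-log concentrations from 100 uM top, 0.5% DMSO, duplicates. CCND1 mRNA measured by Fluidigm TaqMan qRT-PCR, normalised to ACTB, GAPDH, POLR2A; bidirectional fit.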

[10] = read-out: catalase (CAT), CAT (gene 847); test: LTEA_HepaRG_CAT: Life Technologies and Expression Analysis (LTEA) Assay for catalase (CAT) using HepaRG (AID 2283452); details: mRNA level, 48 h; actives raise or lower the signal
How it was run: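 HepaRG cells in serum-free induction medium, 0.5% DMSO vehicle, exposed 48 h in duplicate over 8 half-log concentrations from 100 uM. CAT mRNA measured by qRT-PCR, normalized to ACTB, GAPDH, POLR2A; bidirectional fit versus DMSO.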

[11] = read-out: flavin-containing dimethylaniline monooxygenases 3 (FMO3), FMO3 (gene 2328); test: LTEA_HepaRG_FMO3: Life Technologies and Expression Analysis (LTEA) Assay for flavin-containing dimethylaniline monooxygenases 3 (FMO3) using HepaRG (AID 2283453); details: mRNA level, 48 h; actives raise or lower the signal
How it was run: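 HepaRG, 48 h exposure, 8-pt half-log series from 100 uM, 0.5% DMSO vehicle, duplicates; FMO3 transcript by Fluidigm TaqMan qRT-PCR, housekeeping-normalized; gain/loss fit vs DMSO.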

[12] = read-out: Cytochrome P450 (CYP1A1), CYP1A1 (gene 1543); test: LTEA_HepaRG_CYP1A1: Life Technologies and Expression Analysis (LTEA) Assay for Cytochrome P450 (CYP1A1) using HepaRG (AID 2283454); details: mRNA level, 48 h; actives raise or lower the signal
How it was run: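 Differentiated human HepaRG cells, after 48 h plating, exposed in duplicate for 48 h in serum-free induction medium to 8 half-log concentrations up to 100 uM in 0.5% DMSO. CYP1A1 mRNA by qRT-PCR, normalized to ACTB/GAPDH/POLR2A; bidirectional fit versus DMSO.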

[13] = read-out: CFLAR gene, CFLAR (gene 8837); test: LTEA_HepaRG_CFLAR: Life Technologies and Expression Analysis (LTEA) Assay for CFLAR gene using HepaRG (AID 2283455); details: mRNA level, 48 h; actives raise or lower the signal
How it was run: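 Differentiated HepaRG cells in serum-free induction medium were exposed 48 h in duplicate to eight half-log concentrations up to 100 uM in 0.5% DMSO; mRNA measured by TaqMan qRT-PCR, normalized to ACTB, GAPDH, POLR2A; bidirectional fitting versus DMSO.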

[14] = read-out: Forkhead box O1 (FOXO1), FOXO1 (gene 2308); test: LTEA_HepaRG_FOXO1: Life Technologies and Expression Analysis (LTEA) Assay for Forkhead box O1 (FOXO1) using HepaRG (AID 2283456); details: mRNA level, 48 h; actives raise or lower the signal
How it was run: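 Differentiated HepaRG cells, in serum-free induction medium with 0.5% DMSO, exposed 48 h in duplicate to 8-point half-log series from 100 uM. FOXO1 mRNA measured by TaqMan qRT-PCR, normalized to ACTB, GAPDH, POLR2A; bidirectional fit versus DMSO.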

[15] = CEETOX_H295R_TESTO: CeeTox H295R High-throughput Steroidogenesis Assay for Testosterone (TESTO) (AID 2283457); details: actives raise or lower the signal
How it was run: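 H295R adrenal cells, passage ≤10, exposed to chemicals for 48 h. Testosterone in medium measured by MTBE extraction and HPLC-MS/MS against a 7-point standard curve. Bidirectional fit versus DMSO; MTT viability checked in the same wells.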

[16] = read-out: growth arrest and DNA damage 45 (GADD45A), GADD45A (gene 1647); test: LTEA_HepaRG_GADD45A: Life Technologies and Expression Analysis (LTEA) Assay for growth arrest and DNA damage 45 (GADD45A) using HepaRG (AID 2283458); details: mRNA level, 48 h; actives raise or lower the signal
How it was run: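 Human HepaRG liver cells are treated in duplicate for 48 h with chemicals in 0.5% DMSO, highest concentration 100 uM. Expression is read by qRT-PCR and analyzed in both directions against vehicle.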

[17] = read-out: Forkhead box O3 (FOXO3), FOXO3 (gene 2309); test: LTEA_HepaRG_FOXO3: Life Technologies and Expression Analysis (LTEA) Assay for Forkhead box O3 (FOXO3) using HepaRG (AID 2283459); details: mRNA level, 48 h; actives raise or lower the signal
How it was run: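 Differentiated human HepaRG cells, 48 h post-plating, exposed in duplicate for 48 h in serum-free induction medium; 8-point half-log series from 100 uM in 0.5% DMSO. FOXO3 mRNA by TaqMan qRT-PCR, normalized to ACTB/GAPDH/POLR2A; bidirectional fit versus DMSO.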

[18] = read-out: ABC Transporter (ABCB1), ABCB1 (gene 5243); test: LTEA_HepaRG_ABCB1: Life Technologies and Expression Analysis (LTEA) Assay for ABC Transporter (ABCB1) using HepaRG (AID 2283460); details: mRNA level, 48 h; actives raise or lower the signal
How it was run: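 HepaRG cells exposed in duplicate for 48 h in serum-free induction medium to eight half-log concentrations up to 100 uM in 0.5% DMSO. ABCB1 mRNA quantified by qRT-PCR, normalised to ACTB, GAPDH and POLR2A; fitted bidirectionally versus DMSO.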

[19] = read-out: growth arrest and DNA damage 45 (GADD45B), GADD45B (gene 4616); test: LTEA_HepaRG_GADD45B: Life Technologies and Expression Analysis (LTEA) Assay for growth arrest and DNA damage 45 (GADD45B) using HepaRG (AID 2283461); details: mRNA level, 48 h; actives raise or lower the signal
How it was run: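 Differentiated human HepaRG cells in serum-free induction medium exposed 48 h in duplicate to eight concentrations, top 100 uM, half-log steps, 0.5% DMSO. GADD45B mRNA by TaqMan qRT-PCR, normalized to ACTB, GAPDH, POLR2A; bidirectional fit versus DMSO.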

[20] = read-out: ABC Transporter (ABCC3), ABCC3 (gene 8714); test: LTEA_HepaRG_ABCC3: Life Technologies and Expression Analysis (LTEA) Assay for ABC Transporter (ABCC3) using HepaRG (AID 2283462); details: mRNA level, 48 h; actives raise or lower the signal
How it was run: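 Differentiated human HepaRG cells exposed 48 h in serum-free induction medium, 0.5% DMSO vehicle, 8-point half-log series to 100 uM in duplicate. ABCC3 mRNA by qRT-PCR, normalised to ACTB, GAPDH, POLR2A; bidirectional fit vs DMSO.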

Fatty acid synthase (Homo sapiens), sequence (P49327 whole entry, looked up): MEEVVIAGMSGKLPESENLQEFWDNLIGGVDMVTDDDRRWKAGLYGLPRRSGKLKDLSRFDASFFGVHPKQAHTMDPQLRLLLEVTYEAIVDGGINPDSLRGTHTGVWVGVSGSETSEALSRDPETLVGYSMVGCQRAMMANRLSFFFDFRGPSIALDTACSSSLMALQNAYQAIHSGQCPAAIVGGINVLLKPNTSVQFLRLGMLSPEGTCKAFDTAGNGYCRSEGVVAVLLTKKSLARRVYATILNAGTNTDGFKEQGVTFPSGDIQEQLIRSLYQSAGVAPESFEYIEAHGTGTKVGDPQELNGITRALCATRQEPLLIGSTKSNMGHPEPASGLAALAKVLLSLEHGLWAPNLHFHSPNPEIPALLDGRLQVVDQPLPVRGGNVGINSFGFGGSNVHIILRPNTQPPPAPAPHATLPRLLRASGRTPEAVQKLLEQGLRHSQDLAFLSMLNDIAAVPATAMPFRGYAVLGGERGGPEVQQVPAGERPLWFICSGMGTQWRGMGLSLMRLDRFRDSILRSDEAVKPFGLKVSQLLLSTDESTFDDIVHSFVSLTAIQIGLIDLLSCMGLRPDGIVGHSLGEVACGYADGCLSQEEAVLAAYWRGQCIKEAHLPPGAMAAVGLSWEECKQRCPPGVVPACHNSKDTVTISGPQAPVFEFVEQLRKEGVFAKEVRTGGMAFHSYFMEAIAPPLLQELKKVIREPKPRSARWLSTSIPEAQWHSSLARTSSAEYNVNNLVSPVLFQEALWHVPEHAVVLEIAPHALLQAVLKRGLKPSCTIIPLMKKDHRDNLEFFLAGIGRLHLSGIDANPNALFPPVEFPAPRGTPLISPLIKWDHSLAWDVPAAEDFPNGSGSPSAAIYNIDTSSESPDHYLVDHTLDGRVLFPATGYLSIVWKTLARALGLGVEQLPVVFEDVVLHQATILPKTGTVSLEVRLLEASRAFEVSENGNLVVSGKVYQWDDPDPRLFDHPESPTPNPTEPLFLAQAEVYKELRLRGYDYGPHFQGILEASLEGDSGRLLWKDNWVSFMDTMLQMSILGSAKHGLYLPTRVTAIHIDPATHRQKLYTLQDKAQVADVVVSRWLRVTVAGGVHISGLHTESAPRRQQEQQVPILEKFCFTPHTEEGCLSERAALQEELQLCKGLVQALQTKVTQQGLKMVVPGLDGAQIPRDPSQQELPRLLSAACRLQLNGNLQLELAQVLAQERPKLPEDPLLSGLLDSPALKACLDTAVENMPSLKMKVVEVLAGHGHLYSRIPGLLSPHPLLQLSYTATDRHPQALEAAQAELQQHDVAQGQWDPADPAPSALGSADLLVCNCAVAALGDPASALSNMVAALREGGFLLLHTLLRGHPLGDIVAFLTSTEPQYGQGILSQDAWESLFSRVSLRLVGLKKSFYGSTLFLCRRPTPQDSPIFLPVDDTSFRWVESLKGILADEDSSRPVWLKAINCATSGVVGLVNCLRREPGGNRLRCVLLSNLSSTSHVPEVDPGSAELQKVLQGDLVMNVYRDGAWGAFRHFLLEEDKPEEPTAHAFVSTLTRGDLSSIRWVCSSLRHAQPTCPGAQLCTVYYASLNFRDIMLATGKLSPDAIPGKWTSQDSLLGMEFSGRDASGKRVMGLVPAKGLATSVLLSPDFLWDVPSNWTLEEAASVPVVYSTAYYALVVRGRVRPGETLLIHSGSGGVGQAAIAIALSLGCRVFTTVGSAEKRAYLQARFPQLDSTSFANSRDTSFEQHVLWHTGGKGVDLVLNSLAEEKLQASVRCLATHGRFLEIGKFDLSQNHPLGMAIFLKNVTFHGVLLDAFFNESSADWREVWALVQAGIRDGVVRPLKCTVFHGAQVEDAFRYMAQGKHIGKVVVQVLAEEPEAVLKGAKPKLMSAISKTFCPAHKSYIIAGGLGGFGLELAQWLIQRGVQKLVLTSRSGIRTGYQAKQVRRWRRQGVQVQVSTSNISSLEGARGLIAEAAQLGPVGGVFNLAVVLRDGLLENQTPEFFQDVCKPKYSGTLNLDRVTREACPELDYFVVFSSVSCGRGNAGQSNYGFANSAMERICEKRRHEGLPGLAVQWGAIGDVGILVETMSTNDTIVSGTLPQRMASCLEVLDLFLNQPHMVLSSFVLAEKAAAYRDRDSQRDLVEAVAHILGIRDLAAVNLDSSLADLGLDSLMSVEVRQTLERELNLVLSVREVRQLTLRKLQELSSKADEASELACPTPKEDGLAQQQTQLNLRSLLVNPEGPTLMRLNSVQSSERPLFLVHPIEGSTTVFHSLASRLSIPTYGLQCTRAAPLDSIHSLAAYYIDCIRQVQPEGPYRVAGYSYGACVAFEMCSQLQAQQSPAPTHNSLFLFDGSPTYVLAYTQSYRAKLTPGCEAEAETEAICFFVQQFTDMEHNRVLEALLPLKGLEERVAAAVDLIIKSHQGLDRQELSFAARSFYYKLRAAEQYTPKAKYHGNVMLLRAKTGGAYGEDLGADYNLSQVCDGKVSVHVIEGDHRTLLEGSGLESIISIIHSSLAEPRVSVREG

Compound: Cc1ccc(N)cc1O
- outcome [1]: inactive
- AC50 [2]: 40.9 µM (active)
- outcome [3]: inactive
- AC50 [4]: 50 µM (active)
- outcome [5]: inactive
- AC50 [6]: 26.3 µM (active)
- outcome [7]: inactive
- outcome [8]: inactive
- outcome [9]: inactive
- outcome [10]: inactive
- outcome [11]: inactive
- AC50 [12]: 26.4 µM (active)
- outcome [13]: inactive
- outcome [14]: inactive
- outcome [15]: inactive
- outcome [16]: inactive
- outcome [17]: inactive
- outcome [18]: inactive
- outcome [19]: inactive
- outcome [20]: inactive

Compound: CN(C)c1ccc(Cc2ccc(N(C)C)cc2)cc1
- outcome [1]: inactive
- AC50 [4]: 3.81 µM (active)
- AC50 [5]: 50 µM (active)
- outcome [6]: inactive
- outcome [7]: inactive
- outcome [8]: inactive
- outcome [10]: inactive
- AC50 [11]: 83.1 µM (active)
- AC50 [12]: 13.2 µM (active)
- outcome [13]: inactive
- outcome [14]: inactive
- outcome [16]: inactive
- outcome [17]: inactive
- outcome [18]: inactive
- outcome [19]: inactive
- outcome [20]: inactive

Compound: C=CCCCCCCCCC(=O)O
- outcome [1]: inactive
- outcome [2]: inactive
- outcome [3]: inactive
- outcome [4]: inactive
- outcome [5]: inactive
- outcome [6]: inactive
- outcome [7]: inactive
- outcome [8]: inactive
- outcome [10]: inactive
- outcome [11]: inactive
- AC50 [12]: 50 µM (active)
- outcome [13]: inactive
- outcome [14]: inactive
- outcome [16]: inactive
- outcome [17]: inactive
- outcome [18]: inactive
- outcome [19]: inactive
- outcome [20]: inactive

From PubChem BioAssay (EPA / NIEHS)
